This is a sample that favours compounds with a hit; in the whole collection about 12% have one here.
JMJD2A Tudor inh – qHTS Assay for Inhibitors of JMJD2A-Tudor Domain; 4.4% of 390,000 active; AlphaScreen JMJD2A-Tudor / H3K4me3 peptide binding; Potency, µM (highest dose often 114 µM), for inactives: at the highest dose activity change, negative = inhibition, usual class: inhibitors; also: potency is read from the fitted curve at half-maximal effect; % is scaled to controls: 0 for no effect and ±100 for the full control effect; nearly all actives have a fitted effect of over 50% in size
Target sequence (O75164 whole entry, looked up, the tested form may be a part): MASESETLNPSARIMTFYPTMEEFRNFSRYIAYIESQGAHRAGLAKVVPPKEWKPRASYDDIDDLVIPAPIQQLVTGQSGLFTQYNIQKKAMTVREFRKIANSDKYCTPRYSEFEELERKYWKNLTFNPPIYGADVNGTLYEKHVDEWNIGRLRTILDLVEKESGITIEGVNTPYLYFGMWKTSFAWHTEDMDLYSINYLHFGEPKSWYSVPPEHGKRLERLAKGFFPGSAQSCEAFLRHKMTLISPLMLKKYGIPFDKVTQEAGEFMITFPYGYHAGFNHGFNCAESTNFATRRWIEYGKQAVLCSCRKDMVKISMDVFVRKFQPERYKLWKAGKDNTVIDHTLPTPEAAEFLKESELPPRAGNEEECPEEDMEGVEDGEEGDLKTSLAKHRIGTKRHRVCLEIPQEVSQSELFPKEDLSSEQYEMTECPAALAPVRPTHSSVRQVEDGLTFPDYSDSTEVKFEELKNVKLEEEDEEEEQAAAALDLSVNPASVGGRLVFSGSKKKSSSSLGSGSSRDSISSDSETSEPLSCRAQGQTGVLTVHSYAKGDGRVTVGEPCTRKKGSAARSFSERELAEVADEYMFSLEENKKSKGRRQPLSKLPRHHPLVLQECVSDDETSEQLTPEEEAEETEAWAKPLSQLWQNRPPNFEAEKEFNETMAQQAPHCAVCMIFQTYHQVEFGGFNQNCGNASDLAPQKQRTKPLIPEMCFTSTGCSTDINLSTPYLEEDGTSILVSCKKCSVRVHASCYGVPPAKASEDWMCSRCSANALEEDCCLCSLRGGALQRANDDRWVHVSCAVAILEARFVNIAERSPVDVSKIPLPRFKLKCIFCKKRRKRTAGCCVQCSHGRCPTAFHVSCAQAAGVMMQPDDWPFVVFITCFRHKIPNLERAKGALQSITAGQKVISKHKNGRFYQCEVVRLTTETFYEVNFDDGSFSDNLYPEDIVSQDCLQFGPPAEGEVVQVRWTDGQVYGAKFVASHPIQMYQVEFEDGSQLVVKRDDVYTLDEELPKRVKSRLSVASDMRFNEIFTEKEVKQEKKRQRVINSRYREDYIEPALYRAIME
G9a inh – qHTS Assay for Inhibitors of Histone Lysine Methyltransferase G9a; 8.8% of 350,000 active; Potency, µM (top dose mostly 102 µM), for the others: top-dose activity, negative = inhibition, hits mostly inhibitors; G9a H3K9 monomethylation, AlphaScreen, 2 h; also: potency is read from the fitted curve at half-maximal effect; % is scaled to controls: 0 for no effect and ±100 for the full control effect; nearly all actives have a fitted effect of over 75% in size
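AlphaScreen read-out: biotin-H3K9 peptide (500 nM) methylation by 20 nM enzyme with 20 uM SAM, 2 h at room temperature after 15 min compound preincubation; anti-monomethyl H3K9 antibody plus donor/acceptor beads, 10 min dark.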
HP1b binding inh – HTS for Inhibitors of HP1-beta Chromodomain Interactions with Methylated Histone Tails; Potency, µM (series often up to 114 µM), for inactives: top-dose activity change, negative = inhibition, most hits filed as inhibitors; AID 540317, 2011; 0.56% of 390,000 active; AlphaScreen HP1-beta / biotin-H3K9me3 peptide binding; Chromobox protein homolog 1 (Homo sapiens), P83916; also: potency is read from the fitted curve at half-maximal effect; nearly all actives have a fitted effect of over 70% in size
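HP1-beta protein (50 nM final) preincubated 30 min at room temperature with biotinylated H3(1-18)K9me3 peptide (50 nM) in PBS pH 7.4, 0.01% Tween-20, then compound added for 30 min. AlphaScreen streptavidin donor/nickel chelate acceptor beads (10 ug/mL final), 30 min dark, luminescence read.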
PLK1 PBD inh – qHTS for Inhibitors of PLK1-PDB (polo-like kinase 1 - polo-box domain): Primary Screen. Serine/threonine-protein kinase PLK1 (Homo sapiens), P53350. 2.8% of 360,000 active. Potency, µM, inactives show max response, negative = inhibition, usual class: inhibitors. Plk1 PBD binding of FITC phosphopeptide, fluorescence polarization; also: potency is read from the fitted curve at half-maximal effect; series mostly up to about 57 µM; % is scaled to controls: 0 for no effect and ±100 for the full control effect; nearly all actives have a fitted effect of over 65% in size
BAZ2B block – qHTS Assay for Inhibitors of BAZ2B | AlphaScreen BAZ2B-H3K14Ac peptide displacement | Potency, µM (highest dose often 114 µM), for the others: at the highest dose activity change, negative = inhibition, most hits filed as inhibitors | 4.4% of 360,000 active | AID 504333, 2011; also: potency is read from the fitted curve at half-maximal effect; % is scaled to controls: 0 for no effect and ±100 for the full control effect; nearly all actives have a fitted effect of over 60% in size
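Protein-peptide AlphaScreen: BAZ2B 50 nM, b-H3K14Ac 50 nM, 1x PBS pH 7.4 + 0.01% Tween-20. Preincubation 30 min RT; cpd 30 min RT (top 110 uM); beads 20 min RT, light-protected.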
PI5P4Ka inh – qHTS for Inhibitors of phosphatidylinositol 5-phosphate 4-kinase (PI5P4K). 1.2% of 330,000 active. PI5P4Kalpha enzyme, ADP-Glo luminescence, 60 min; hits give low values. Phosphatidylinositol 5-phosphate 4-kinase type-2 alpha (Homo sapiens), P48426. max response, %. AID 652105, 2013; active = max response of -50% or lower; inconclusive = between -30% and -50%; inactive = -30% or higher; also: value at the top dose of about 77 µM; % is scaled to controls: 0 for no effect and ±100 for the full control effect
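Compounds were pin-transferred onto PI5P4Kalpha and substrate in HEPES pH 7.4 buffer with EGTA, CHAPS and 5% DMSO. ATP (5 microM final) started the reaction, which ran 60 minutes at room temperature before ADP-Glo detection.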
* marks the source's active call; other numbers are inactive results; ? = inconclusive; · = no result given; [ ] = remark or other dose. Unless noted, calls follow the shape of the dose curve; as a rule, active = well fitted curve in the direction sought with a large enough effect; inconclusive = small, poorly fitted or top-dose-only effect, or another doubt; inactive = no such curve, though single readings can be large; an effect the other way counts as inactive or inconclusive.

SMILES | JMJD2A Tudor inh | G9a inh | HP1b binding inh | PLK1 PBD inh | BAZ2B block | PI5P4Ka inh
COc1ccc(NC(=O)C(CC(=O)O)C(C)c2ccccc2)cc1 (stereo not drawn) | 14.1µM* | -38.3% | -17.2% | 9.47µM* | 7.3% | -10.2
N#Cc1ccccc1OCC(=O)Nc1ccc(S(=O)(=O)N2CCOCC2)cc1 | -15.9% | · | 13.2%[57 µM] | -11.2% | · | -1.7
COc1ccc(NC(=O)c2cc(-c3ccc(C)o3)nc3ccccc23)c(OC)c1 | ? | · | 14.4% | -12.0% | · | -26.5
CN(CC(=O)Nc1ccc(F)c(F)c1F)C(=O)c1ccc2c(c1)S(=O)(=O)N=C1CCCCCN12 | -12.2% | ? | 21.6% | -14.6% | -4.5% | 8.3
O=C(CNCc1ccc(F)cc1)Nc1ccc(C(=O)N2CCCCC2)cc1 | 1.12µM* | 10µM* | ? | -13.2% | 31.6µM* | 4.3
CC(C)N(Cc1ccccc1)C(=O)COC(=O)C1CCN(c2ccc(C(F)(F)F)cn2)CC1 | 11.0% | 35.5µM* | ? | -3.4% | 5.6% | -4.2
Clc1nc(Cl)nc(NCCC2=CCCCC2)n1 | 89.1µM* | ? | 21.5% | -18.0% | 56.2µM* | 4.2
O=C(CCCN1C(=O)/C(=C/c2cccs2)SC1=S)NNC(=O)c1ccccc1O | -17.9% | 18.8%[59 µM] | 22.6% | -11.1% | 56.2µM* | -15.8
O=C(Nc1ccc(C(=O)N2CCN(c3ccc(Cl)cc3)CC2)cc1)C1=CSCCO1 | ? | -0.7% | 23.0% | -4.8% | -27.1% | -8.2
CC(=O)C[C@@H](O)CC(=O)[C@@H]1OC(=O)CCCCCCCCc2ccccc21 | -12.4% | · | 38.8% | 20.6% | · | 3.2
Cc1ccc(-c2csc3nnc(SCC(=O)N4CCN(Cc5ccccc5)CC4)n23)cc1 | -30.6% | 25.1µM* | 1.4% | -13.6% | -38.5% | -3.4
COc1ccccc1CNc1nc(-c2cc(C)n(C)c2C)cs1 | 39.8µM* | 10µM* | -36.5% | ? | 39.8µM* | -72.2*
CC(C)OC(=O)C(C#N)c1nc2ccccc2nc1N1CCCC1 (stereo not drawn) | -30.9% | 11.2µM* | -0.2% | 3.5% | -35.3% | -1.8
COc1ccc(S(=O)(=O)NC(=O)C2(C)CCN2C(=O)COc2ccc(Cl)cc2)cc1OC (stereo not drawn) | · | · | · | 2.2% | · | -0.3
N#C/C(=N\Nc1cccc2ccccc12)c1nnc2n1CCCCC2 | -34.8% | 1.78µM* | 20.8% | 6.0% | ? | -1.0
Nc1ncnc2c1ccn2[C@H]1CN(Cc2ccc3c(c2)OCO3)C[C@@H](COC(=O)c2ccccc2)O1 | · | · | · | 7.0% | · | -4.4
O=C(NC1CCN(C(=S)NCc2ccco2)CC1)NC12CC3CC(CC(C3)C1)C2 | -12.9% | 3.2%[59 µM] | 11.7% | 29.9µM* | -2.6% | ·
Cc1cccc[n+]1C1C(c2ccccc2)C(C#N)=C(C(=C=[N-])C#N)NC1(O)C1CC1 (stereo not drawn) | ? | 39.8µM* | -19.2% | ? | -34.6% | -73.7*
CN(CC(=O)Nc1cccc(F)c1)C(=O)c1ccccc1-n1cnnn1 | -12.2% | -28.6% | 8.6% | -7.9% | -8.5% | 1.0
COc1ccc(NC(=O)C(c2ccc(OC)cc2)N(C)C(=O)CC2NC(=O)NC2=O)cc1 (stereo not drawn) | -17.2% | 7.6% | 27.2% | 6.5% | 1.5% | -0.4
O=c1[nH]cc(C=NNc2ccccc2)c(=O)[nH]1 | · | · | · | -28.3% | · | -20.2
COCCCN1CCc2nc(SCC(=O)Nc3ccc(C)c(Cl)c3)[nH]c(=O)c2C1 | -5.6% | -26.0%[59 µM] | 34.1% | · | -5.7% | ·
COc1ccccc1Cn1[nH]nnc1=S | 15.8µM* | 3.16µM* | ? | 23.8µM* | -29.8% | ?
COc1ccc(-c2noc(-c3ccc(NC4CCCC4)c([N+](=O)[O-])c3)n2)cc1 | -7.9% | ? | 57.5% | · | -31.6% | ·
CCOc1ccc(CCNC(=O)Cn2ncn3c(cc4sc(C)cc43)c2=O)cc1OCC | -6.2% | -1.7%[59 µM] | 15.7% | · | -0.3% | ·
SMILES | JMJD2A Tudor inh | G9a inh | HP1b binding inh | PLK1 PBD inh | BAZ2B block | PI5P4Ka inh
O=C/C(=C\Nc1ccc(Cl)cn1)c1nc2cc(Cl)ccc2o1 | -2.5% | -9.6%[59 µM] | 35.6% | -5.0% | -1.9% | -3.6
CC(=O)/C(C#N)=C1\NC(=O)C(Cc2cc(Cl)ccc2Cl)S1 (stereo not drawn) | 3.0% | · | 37.8% | -12.6% | -12.1% | -53.3*
CCOc1ccc(S(=O)(=O)N2CCCC(C(=O)Nc3cccc(C)c3)C2)cc1 (stereo not drawn) | -14.7% | -27.5% | 8.2% | -7.0% | 1.2% | -5.9
Cc1ccc(C(=O)Nc2ccccc2C(=O)NCc2ccco2)cc1S(=O)(=O)N1CCCCC1 | ? | 15.8µM* | 7.8% | -8.5% | -20.9% | 3.5
CCc1cccc(C)c1NC(=O)c1nc2ccccc2nc1N1CCCCC1 | -9.7% | 0.8%[59 µM] | 25.6% | · | -3.7% | ·
O=C(Nc1nnc(-c2ccc3c(c2)CCCC3)o1)c1ccc(Cl)cc1Cl | ? | 15.2%[59 µM] | 22.3% | 21.2µM* | -3.8% | -26.3
C/C=C(\C)C(=O)NCCN1C2=NC[C@H](C)N2C[C@@H]1Cc1ccc(OC)cc1 | -14.3% | · | 37.8% | -2.1% | -6.5% | -0.8
CC1(C)CC(C)(O)N(Cc2ccccc2)C(=S)N1 (stereo not drawn) | -1.8%[57.1 µM] | 33.8%[59 µM] | -21.3% | ? | 6.0% | -1.4
Cc1ccc[n+](C2C(c3ccc([N+](=O)[O-])cc3)C(C#N)=C([S-])NC2(O)C2CC2)c1 (stereo not drawn) | -28.5% | 15.8µM* | 15.6% | -26.4% | ? | -19.0
Cc1ccc2nc(Cl)c(C3CC(c4cccs4)=NN3C(=O)CCCC(=O)O)cc2c1 (stereo not drawn) | ? | 1.0%[59 µM] | 41.0% | -13.6% | 3.8% | -2.7
COc1ccc(-n2c(CNC(=O)COc3ccccc3)n[nH]c2=S)cc1 | 11.2µM* | ? | 37.1% | -1.4% | -17.9% | 2.8
CC(C)Oc1cccc(C(=O)Nc2nnc([C@@H]3C[C@H](O)[C@@H](CO)O3)s2)c1 | · | · | · | -1.3% | · | -0.5
Cc1cccc(S(=O)Cc2ccc(C(=O)NC3CCCCCC3)o2)c1 (stereo not drawn) | 3.7% | -5.9%[59 µM] | 35.3% | · | -11.9% | ·
CC1(C)CNC(=O)c2sc(NC(=O)CN3CCOCC3)nc2C1 | 20µM* | -12.6%[59 µM] | 44.6% | 2.9% | 2.6% | -6.9
COc1ccc(OCC(=O)N/N=C(\C)c2ccc(OC)cc2)cc1 | -16.7% | -2.1% | 17.9% | -16.1% | -14.0% | -7.7
Cc1nc2ccc(NC(=O)CSc3nnc(C)s3)cc2[nH]1 | -14.1% | 39.8µM* | 21.1% | -3.6% | 0.5% | -3.7
COc1ccc(CCN2CC(C(=O)OCC(=O)Nc3c(C)nn(-c4ccccc4)c3C)CC2=O)cc1OC (stereo not drawn) | -6.9% | -29.6% | 21.6% | 2.4% | -27.3% | -1.5

Bioassay records (PubChem)
